PubChem BioAssay (EPA / NIEHS)
Records with an inconclusive call do not appear. The source made the active and inactive calls. The calls were made as follows, unless noted: active = hit-call score of the fitted dose curve at least 0.9, where 1 is the maximum; inactive = score below 0.9.

Key:
[1] = IUF_NPC2c_oligodendrocyte_migration_120hr: Leibniz Research Institute for Environmental Medicine (IUF) 120-hour Neural Progenitor Cell Migration Assay for Oligodendrocyte Migration (NPC2c) (AID 2284297);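 also: O4-positive oligodendrocyte migration distance divided by radial glia migration distance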
Method in brief: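 hNPC spheres (GW 16-19 cortex), PDL/laminin, DMEM/F12 3:1 + 1% N2, 37C. Dosing day 0–5, half feed day 3, DMSO ≤0.1%. Fixed 120 h; O4 ICC + Hoechst, HCI. Readout: mean oligodendrocyte distance from sphere edge / radial glia distance.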

[2] = IUF_NPC2a_radial_glia_migration_120hr: Leibniz Research Institute for Environmental Medicine (IUF) 120-hour Neural Progenitor Cell Migration Assay for Radial Glia Migration (NPC2a) (AID 2284298)
Method in brief: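 Hoechst-stained nuclei imaged at 120 h; algorithm maps sphere core by densest nuclei, sets migration edge at density threshold, gives radial glia migration distance (um) per well vs DMSO. hNPC spheres (0.3 mm), PDL/laminin, DMEM/F12 3:1 + 1% N2.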

[3] = IUF_NPC2a_radial_glia_migration_72hr: Leibniz Research Institute for Environmental Medicine (IUF) 72-hour Neural Progenitor Cell Migration Assay for Radial Glia Migration (NPC2a) (AID 2284299)
Method in brief: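 Human fetal cortex (GW 16-19) neural progenitor spheres, 0.3 mm, plated on poly-D-lysine/laminin in N2 differentiation medium with compound from day 0. Radial glia migration distance (um, sphere core edge to migration edge) measured manually in four directions on 72 h brightfield images; well mean used.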

[4] = IUF_NPC2b_neuronal_migration_120hr: Leibniz Research Institute for Environmental Medicine (IUF) 120-hour Neural Progenitor Cell Migration Assay for Neuron Migration (NPC2b) (AID 2284300)
Method in brief: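 hNPC spheres, PDL/laminin, DMEM:F12 3:1 + 1% N2, 37C/5% CO2; 7 concentrations + solvent control (DMSO ≤0.1%), 5 d exposure, half-feed day 3. Fix 120 h, TUBB3 ICC, HCI: mean neuron migration distance ÷ glia distance.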

[5] = IUF_NPC3_neuronal_differentiation_120hr: Leibniz Research Institute for Environmental Medicine (IUF) 120-hour Neuronal Differentiation Assay (NPC3) (AID 2284301)
Method in brief: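 Primary human fetal neural progenitor spheres (GW 16-19, 0.3 mm) plated on poly-D-lysine/laminin in N2 medium, exposed from day 0 for 120 h with half-medium refresh at day 3. TUBB3+ cells as percent of Hoechst nuclei in migration area; DMSO baseline.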

[6] = IUF_NPC4_neurite_length_120hr: Leibniz Research Institute for Environmental Medicine (IUF) 120-hour Neuronal Morphology Assay for Neurite Length (NPC4) (AID 2284302)
Method in brief: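 Human fetal cortex (GW 16-19) neural progenitor spheres, 0.3 mm, were plated on poly-D-lysine/laminin in N2 differentiation medium and exposed from day 0 for 120 h, half-feeding at day 3. Mean TUBB3+ neurite length (µm) came from skeletonized images, relative to DMSO.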

[7] = IUF_NPC5_oligodendrocyte_differentiation_120hr: Leibniz Research Institute for Environmental Medicine (IUF) 120-hour Oligodendrocyte Differentiation Assay (NPC5) (AID 2284304; active = hit-call score of the fitted dose curve at least 0.9, where 1 is the maximum;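 also: primary human fetal neural progenitor spheres plated to migrate and differentiate; share of O4-positive cells among Hoechst nuclei found by CNN image analysis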)
Method in brief: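 hNPC spheres, fetal cortex GW 16-19; PDL/laminin, DMEM:F12 3:1 + 1% N2, 37C/5% CO2; 7 concentrations + solvent control, 5 d exposure, half-change day 3. Readout: %O4+ of Hoechst+ nuclei in migration area, CNN classification; DMSO baseline.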

[8] = IUF_NPC4_neurite_area_120hr: Leibniz Research Institute for Environmental Medicine (IUF) 120-hour Neuronal Morphology Assay for Neurite Area (NPC4) (AID 2284305; active = hit-call score of the fitted dose curve at least 0.9, where 1 is the maximum)
Method in brief: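 Human fetal cortex-derived neural progenitor spheres (0.3 mm, GW 16-19) plated on poly-D-lysine/laminin in N2 differentiation medium and exposed from day 0 for 120 h across 7 concentrations plus solvent control. Neurite area is mean pixel area per TUBB3-positive neuron via skeletonization, analysed relative to DMSO.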

[9] = IUF_NPC2-5_cytotoxicity_72hr: Cytotoxicity Assessment at 72 hours in the Leibniz Research Institute for Environmental Medicine (IUF) Neural Progenitor Cell Migration and Differentiation Assay for Cytotoxicity (NPC2-5) (AID 2284306; active = hit-call score of the fitted dose curve at least 0.9, where 1 is the maximum;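 also: LDH release into supernatant measured by resorufin fluorescence marking membrane damage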)
Method in brief: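 Human fetal (GW 16-19) neural progenitor spheres, 0.3 mm, plated on poly-D-lysine/laminin in N2 differentiation medium and exposed from day 0 to 7 concentrations plus solvent control (DMSO ≤0.1%). LDH-dependent resazurin-to-resorufin fluorescence in supernatant at 72 h.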

[10] = IUF_NPC2-5_cytotoxicity_120hr: Cytotoxicity Assessment at 120 hours in the Leibniz Research Institute for Environmental Medicine (IUF) Neural Progenitor Cell Migration and Differentiation Assay (NPC2-5) (AID 2284307; active = hit-call score of the fitted dose curve at least 0.9, where 1 is the maximum)
Method in brief: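 hNPC spheres on PDL/laminin, N2 medium, 37C; 7 concs + solvent control, DMSO ≤0.1%; 5-day exposure, half medium changed day 3. LDH in supernatant at 120 h, resazurin→resorufin fluorescence, gain-of-signal.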

[11] = IUF_NPC2-5_cell_number_120hr: Cell Number Assessment at 120 hours in the Leibniz Research Institute for Environmental Medicine (IUF) Neural Progenitor Cell Migration and Differentiation Assay (NPC2-5) (AID 2284308);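 also: count of Hoechst-stained nuclei in migration zone around plated human neural progenitor spheres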
Method in brief: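 Hoechst-stained nuclei within the migration area were counted by automated high content imaging after 120 h. Single hNPC spheres differentiated on poly-D-lysine/laminin in DMEM/F12 (3:1) with 1% N2, compound present throughout, DMSO ≤0.1%.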

[12] = IUF_NPC2-5_viability_120hr: Viability Assessment at 120 hours in the Leibniz Research Institute for Environmental Medicine (IUF) Neural Progenitor Cell Migration and Differentiation Assay (NPC2-5) (AID 2284312)
Method in brief: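 Human fetal (GW 16-19) neural progenitor spheres of 0.3 mm were plated on poly-D-lysine/laminin in N2 differentiation medium and exposed from day 0 for 120 h, with half-medium refresh at day 3. Viability was read as alamar blue resazurin-to-resorufin fluorescence against DMSO.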

[13] = VALA_TUBHUV_Agonist_CellCount: Viability Assessment in the VALA Sciences human Umbilical Vein Endothelial Tubule Formation (TUBHUV) Agonism Assay (AID 2284309; active = hit-call score of the fitted dose curve at least 0.9, where 1 is the maximum)
Method in brief: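 HUVEC co-cultured 1:3 with HDF for 3 days in 10 ng/ml VEGF, then compounds added in VEGF medium for a further 3 days (72 h). Nuclear-stain/CD31 imaging cell count. Positive-direction fit versus 0.1% DMSO vehicle.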

[14] = VALA_TUBHUV_Antagonist_CellCount: Viability Assessment in the VALA Sciences human Umbilical Vein Endothelial Tubule Formation (TUBHUV) Antagonism Assay (AID 2284310; active = hit-call score of the fitted dose curve at least 0.9, where 1 is the maximum)
Method in brief: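 HUVEC co-cultured with HDF (1:3) 3 days in 10 ng/ml VEGF, then 3 days with compounds in VEGF medium. Fixed, nuclear stain and CD31 immunofluorescence, imaged; cell counts fitted versus 0.1% DMSO, loss of signal read as lower viability.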

[15] = VALA_TUBIPS_Agonist_TubuleLength: VALA Sciences human iPS-derived Endothelial Tubule Formation (TUBIPS) Agonism Assay (AID 2284311; active = hit-call score of the fitted dose curve at least 0.9, where 1 is the maximum)
Method in brief: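 Human iPS-derived endothelial cells were exposed to compound for 72 h. Tubule formation was imaged by high-content fluorescence and scored as gain of signal relative to DMSO vehicle (agonist mode).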

[16] = read-out: Interleukin-8 (IL8), CXCL8 (gene 3576); assay: BSK_MyoF_IL8: BioMAP Diversity Plus: MyoF Assay for Interleukin-8 (IL8) Biomarker Activity (AID 2284261); conditions: primary human lung fibroblasts
Method in brief: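 Lung fibroblasts (human primary) → chemical exposure → 24 h → IL-8 measured by ELISA. Signal increase scored versus DMSO control.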

Decorin, DCN (gene 1634) = assay: BSK_MyoF_Decorin: BioMAP Diversity Plus: MyoF Assay for Decorin Biomarker Activity (AID 2284265); conditions: primary human lung fibroblasts
Method in brief: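 ELISA readout of decorin, 24 h post-dosing; primary human lung fibroblast (MyoF) culture; gain-of-signal fit vs DMSO baseline.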

[17] = BSK_MyoF_SRB: Viability Assessment in the BioMAP Diversity Plus: MyoF Assay (AID 2284267); conditions: primary human lung fibroblasts;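 also: total protein by SRB absorbance in parallel cultures as cytotoxicity measure; cells assessed 24 h after compound addition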
Method in brief: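 Human lung fibroblasts dosed with chemical and assessed 24 h later for overt cytotoxicity in parallel cultures. Total protein quantified by sulforhodamine B staining (0.1% SRB after 10% TCA fixation), read at 560 nm, analysed in positive direction versus DMSO baseline.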

[18] = read-out: Matrix Metallopeptidase 1 (MMP1), MMP1 (gene 4312); assay: BSK_MyoF_MMP1: BioMAP Diversity Plus: MyoF Assay for Matrix Metallopeptidase 1 (MMP1) Biomarker Activity (AID 2284268); conditions: primary human lung fibroblasts
Method in brief: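 Cells: human lung fibroblasts. Exposure: 24 h chemical dosing. Detection: ELISA for MMP1. Analysis: upward fitting against DMSO negative control.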

[19] = read-out: TIMP metallopeptidase inhibitor 1 (TIMP1), TIMP1 (gene 7076); assay: BSK_MyoF_TIMP1: BioMAP Diversity Plus: MyoF Assay for TIMP metallopeptidase inhibitor 1 (TIMP1) Biomarker Activity (AID 2284269); conditions: primary human lung fibroblasts
Method in brief: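 ELISA quantified TIMP-1 levels after 24 h dosing of primary human lung fibroblasts, with DMSO as baseline. Parallel SRB total protein staining (0.1% SRB after TCA fixation, 560 nm) flagged overt cytotoxicity.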

Measured: AC50

CCN(CC)C(=O)c1cccc(C)c1
inactive: [1] | [2] | [3] | [4] | [5] | [6] | [7] | [8] | [9] | [10] | [11] | [12]

N[C@@H](Cc1cc(I)c(Oc2ccc(O)c(I)c2)c(I)c1)C(=O)O
inactive: [13] | [14] | [15]

COCCO
inactive: [16] | Decorin, DCN (gene 1634) | [17] | [18] | [19]

C#CCOC(=O)[C@@H](C)Oc1ccc(Oc2ncc(Cl)cc2F)cc1
inactive: [1] | [2] | [3] | [4] | [5] | [6] | [8] | [9] | [10] | [11] | [12]

Cc1nn(C)c(Oc2ccccc2)c1C=NOCc1ccc(C(=O)OC(C)(C)C)cc1
active: [1] 12.5 µM | [2] 5.23 µM | [3] 2.48 µM | [4] 6.63 µM | [11] 5.04 µM
inactive: [5] | [6] | [7] | [8] | [9] | [10] | [12]

CCCN(CCC)C(=O)SCC
inactive: [1] | [2] | [3] | [4] | [5] | [6] | [7] | [8] | [9] | [10] | [11] | [12]

N#CSCSc1nc2ccccc2s1
active: [16] 11.2 µM | Decorin, DCN (gene 1634) 5.27 µM | [17] 5.55 µM | [18] 3.63 µM | [19] 11.4 µM

CCC(C)OC(=O)N1CCCCC1CCO (configuration not stated)
inactive: [16] | Decorin, DCN (gene 1634) | [17] | [18] | [19]

CC(C)(c1ccc(O)cc1)c1ccc(O)cc1
inactive: [1] | [2] | [3] | [4] | [5] | [6] | [7] | [8] | [9] | [10] | [11] | [13] | [14] | [15] | [12]

CC(C)CCCCCCc1ccc(O)cc1
inactive: [13] | [15]

S=C(S)NCCNC(=S)S.[Mn+2].[S-]C([S-])=NCCN=C([S-])[S-].[Zn+2]
inactive: [1] | [2] | [3] | [4] | [5] | [6] | [7] | [8] | [9] | [10] | [11] | [13] | [15] | [12]

O=C(O)c1ccccc1
inactive: [1] | [2] | [3] | [4] | [5] | [6] | [7] | [8] | [9] | [10] | [11] | [12]

S=C([S-])NCCNC(=S)[S-].[Mn+2]
inactive: [1] | [2] | [3] | [4] | [5] | [6] | [7] | [8] | [9] | [10] | [11] | [12]

CSC(=O)c1cccc2nnsc12
inactive: [1] | [2] | [3] | [4] | [5] | [6] | [7] | [8] | [9] | [10] | [11] | [12]
